For assay [1], the system named is DLD1. Kind of assay: cell viability (CellTiter-Glo) relative to plate median (fraction of plate median); higher = more viable cells. Conditions: 5 µM; treatment time 24 h; reporter: 7TFP. The procedure, abridged:
(§1)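 Values are well luminescence normalised to the plate median, from either a firefly luciferase or a CellTiterGlo readout on parallel plates. The cells, colorectal cancer lines stably transduced with lentiviral 7TFP or TCF4/Wnt firefly luciferase reporters, were treated with library compounds at a final 5 µM for 24 h. The mean of two independent replicates is listed.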

Assay [2] relates to HCT116. The assay is described as above. The note with it: 5 µM; treatment time 24 h; reporter: TCF4/Wnt. The procedure, abridged: as §1
Assay [3] has as its system SW480. Described as above. The note with it: 5 µM; treatment time 24 h; reporter: 7TFP. The procedure, abridged: as §1
Assay [4] concerns DLD1. Briefly: TCF/Wnt firefly luciferase reporter signal relative to plate median (fraction of plate median); higher = higher Wnt reporter signal. Conditions: 5 µM; treatment time 24 h; reporter: 7TFP. The procedure, abridged:
as §1
(Reporter assays use an easily measured gene product as a stand-in for the process of interest.)

Assay [5] relates to SW480. The assay is described as above. Conditions: 5 µM; treatment time 24 h; reporter: 7TFP. The procedure, abridged: as §1

± gives the standard deviation of the averaged measurements.

Take `CC1(C)O[C@@H]2[C@@H](CO[C@@]3(COS(N)(=O)=O)OC(C)(C)O[C@@H]23)O1`: the cell viability in assay [1] was found to be 0.925 ± 0.042; in assay [2], 1.04 ± 0.014; in assay [3], 1.03 ± 0.052. Further, the “TCF/Wnt firefly luciferase reporter signal” value is 1.12 ± 0.11 in assay [4] and 0.845 ± 0.12 in assay [5].
With `CC(C)CCC[C@@H](C)[C@H]1CC[C@H]2[C@@H]3CC=C4CC(=O)CC[C@]4(C)[C@H]3CC[C@]12C`, the cell viability in assay [1] was 1 ± 0.026; in assay [2], 1.015 ± 0.0071; in assay [3], 1.03 ± 0.048. In addition, the “TCF/Wnt firefly luciferase reporter signal” value in assay [4] was found to be 0.979 ± 0.13; in assay [5] it was 0.974 ± 0.19.
The corresponding values for `CC(C)=CCc1c2c(c3occ(-c4ccc(O)cc4)c(=O)c3c1O)C=CC(C)(C)O2` are 0.955 ± 0.093, 0.98 ± 0.028, 0.99 ± 0.015, 1.1 ± 0.099 and 0.914 ± 0.099.
For `CCCCCCCCCCCCCCCCOP(=O)([O-])OCC[N+](C)(C)C`, in that order: 1.04 ± 0.035, 0.984 ± 0.0099, 0.969 ± 0.035, 1.07 ± 0.16 and 1.04 ± 0.05.
With `COC(=O)c1cc(O)c(=O)c2c(O)c(O)ccc2c1`, the cell viability in assay [1] came out at 0.982 ± 0.096; in assay [2], 0.8955 ± 0.0021; in assay [3] it was 0.997 ± 0.033. The “TCF/Wnt firefly luciferase reporter signal” value in assay [4] came out at 0.785 ± 0.037; in assay [5] it was 0.951 ± 0.11.
The corresponding values for `O=C(O[C@@H]1Cc2c(O)cc(O)cc2O[C@@H]1c1cc(O)c(=O)c2c(O)c(O)cc([C@H]3Oc4cc(O)cc(O)c4C[C@H]3O)c2c1)c1cc(O)c(O)c(O)c1` are 1.04 ± 0.069, 1.15 ± 0.028, 1.01 ± 0.021, 1.1 ± 0.057 and 1.04 ± 0.05.
The corresponding values for `NC(=O)C(c1ccccc1)(c1ccccc1)[C@@H]1CCN(CCc2ccc3c(c2)CCO3)C1` are 0.873 ± 0.067, 0.983 ± 0.0042, 0.947 ± 0.03, 1.03 ± 0.094 and 1.005 ± 0.0071.
For `Cc1cc(-c2ncc(CC(=O)Nc3ccc(-c4cnccn4)cn3)cc2C)ccn1`, the cell viability was 0.974 ± 0.052 in assay [1], 0.975 ± 0.032 in assay [2] and 0.914 ± 0.0028 in assay [3]. Moreover, the “TCF/Wnt firefly luciferase reporter signal” value in assay [4] was 0.921 ± 0.042; in assay [5], 0.847 ± 0.21.
